# Records with an inconclusive call do not appear. The source made the active and inactive calls.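 The calls were made as follows, unless noted: active = viability at or below 27.92% in each of two runs, the all-compound median minus 4 SD; inconclusive = no clear call, values can overlap the other calls; inactive = the rest.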
# Key:
# [1] = Her2 expression decrease, cell viability multiplex – SKBR3 breast tumor cells, AlphaScreen, ATP viability, primary screen (AID 461;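 active = Her2 level under about 52% in both replicate screens, with viability over 70% of control, limit read from the data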;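 as to Her2 level: lower value means less Her2 protein in the cells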;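 as to viability: percent of carrier control wells set as 100% viability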); details: SKBR3 Her2 protein level, 18-24 h, measured here: SKBR3 viability, ATP luminescence, at 10 µM
# [2] = biological target: Receptor tyrosine-protein kinase erbB-2 (Homo sapiens) (UniProt P04626); experiment: as above; details: 18-24 h, at 10 µM, stronger effect = lower value
# [3] = reduced viability of SK-BR-3 breast cancer cells – cell-based, 24 h, human, pilot screen (AID 572;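 active = viability at or below 10% of carrier control in both of two separate runs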;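 also: compound exposure lasted between 18 and 24 h rather than exactly 24 h; 100% = carrier-treated control wells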); details: SK-BR-3 viability, CellTiter-Glo luminescence, at 10 µM, stronger effect = lower value
# [4] = HUVEC growth inhibition – cell-based, human, primary screen (AID 575;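 active = viability at or below 30% in both replicate assays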;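 also: 100% = median of untreated cell wells with 0.1% DMSO on each plate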); details: HUVEC proliferation, CellTiter-Glo luminescence, 72 h; at 10 µM; stronger effect = lower value
# [5] = H69AR cell proliferation blockers – human, duplicate replicates, primary screen (AID 580;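 active = viability at or under a set limit in both replicates, limit being median viability minus 3 SD, cut at about 48% in these data, passing the limit was not always enough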;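 also: 100% = mean luminescence of untreated wells and 0% = no signal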); details: H69AR lung tumor cells viability, ATP luminescence, 72 h; at 10 µM; stronger effect = lower value
# [6] = MRP1 drug-resistance reversers in H69AR cells – cell-based, doxorubicin co-treatment, pilot screen (AID 601;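 active = viability loss from added drug above about 55%, and viability with drug at most 40%, in both replicates, limit read from the data, passing the limit was not always enough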); details: CellTiter-Glo, 72 h, at 10 µM; for differential viability (reversal): stronger effect = higher value
# [7] = yeast transport mutant growth inhibition pilot in 384-well plates, post-Golgi transport modulator project (AID 636; in the data active = inhibition above about 31%); details: absorbance 615 nm, about 18 h, stronger effect = higher value
# [8] = growth suppression of yeast trafficking mutant, preliminary HTS, modulators of trafficking downstream of Golgi apparatus project, 1536-format plate, OD 615 nm (AID 637; in the data active = inhibition above about 30%); details: yeast transport mutant growth, absorbance 615 nm, 18 h; stronger effect = higher value
# [9] = S. cerevisiae growth inhibition in permissive medium (OD615), pilot counter-assay for S. cerevisiae lifespan shortening project, permissive growth control (AID 705;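 active = growth inhibition above 25% in both replicates, a cutoff set 3 SD above the mean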); details: OD615, 24 h, at 10 µM, stronger effect = higher value
# [10] = S. cerevisiae growth inhibition in restrictive medium, OD615, pilot screen, restrictive growth control, yeast lifespan reduction project (AID 706;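 active = growth inhibition above a set limit, 3 SD over mean compound inhibition, in both replicates, cut at about 43% in these data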;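 also: modified DeaD lifespan yeast strain shifted to restrictive glucose medium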); details: OD615, 48 h, at 10 µM, stronger effect = higher value
# [11] = doxorubicin toxicity protection in MRP-1 cells – H69AR cells, CellTiter-Glo, duplicate, MRP-1 activator project, pilot screen (AID 807;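 active = viability increase at or above a cutoff of the median across tested compounds plus 3 SD, cut at about 8.5% in these data, passing the limit was not always enough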;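 also: compound pretreatment 18-22 h then 72 h combined with doxorubicin; 0% = doxorubicin alone and 100% = vehicle without doxorubicin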); details: H69AR viability with doxorubicin, CellTiter-Glo luminescence; at 10 µM; stronger effect = higher value
# [12] = viability of HCT116 without oncogenic beta-catenin – human colon tumor cells, pilot screen (AID 823;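 active = cell viability at or below a set limit in both duplicate runs, the limit being the all-compound median minus 4 SD, cut at about 23% in these data, passing the limit was not always enough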;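 also: 0% = wells killed by 20 µM Hyamine and 100% = untreated DMSO cell wells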); details: HCT116 beta-catenin knockout viability, CellTiter-Glo, 60 h; at 10 µM; stronger effect = lower value
# [13] = viability of PTEN-null HCT116 cells – cell-based, HCT116 clonal line, CellTiter-Glo, pilot screen (AID 824); details: HCT116 PTEN-deleted viability, 60 h, at 10 µM, stronger effect = lower value;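 also: 0% = 20 µM Hyamine control and 100% = vehicle cell control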
# [14] = RAM pathway blockade in budding yeast – dse1pr::URA3 reporter, 5-FOA selection, pilot screen (AID 869;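 active = inhibition over a set limit, the all-compound mean plus 3 SD, in both replicate runs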;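 also: 0% = DMSO wells with no growth and 100% = 10 µM 1-NA-PP1 with full growth; RAM network block rescues cells from 5-FOA so hits raise OD615 growth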); details: S. cerevisiae dse1pr::URA3 5-FOA growth, OD615, 2 d; at 10 µM; stronger effect = higher value; strain carries analog-sensitive mutant Cbk1 kinase
# [15] = RAM signaling pathway blockade in yeast – S. cerevisiae, Pdr1DBD-CYC8 efflux-inhibited sensitized strain, primary screen (AID 1298;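 active = RAM network inhibition above 8.4% in each of two replicates, 3 SD over the compound average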;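 also: 0% = DMSO untreated cells without growth and 100% = 10 µM 1-NA-PP1 full growth; higher means more yeast growth rescued from 5-FOA killing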); details: S. cerevisiae cbk1-as DSE1-URA3 strain, 5-FOA growth OD615, 2 d; at 50 µM; stronger effect = higher value
# [16] = H69AR cells + 2 uM doxorubicin, measured here: viability with 2 uM doxorubicin, stronger effect = lower value
# [17] = H69AR cells, compound alone cytotoxicity
# Receptor tyrosine-protein kinase erbB-2 (Homo sapiens), sequence (P04626 whole entry, looked up): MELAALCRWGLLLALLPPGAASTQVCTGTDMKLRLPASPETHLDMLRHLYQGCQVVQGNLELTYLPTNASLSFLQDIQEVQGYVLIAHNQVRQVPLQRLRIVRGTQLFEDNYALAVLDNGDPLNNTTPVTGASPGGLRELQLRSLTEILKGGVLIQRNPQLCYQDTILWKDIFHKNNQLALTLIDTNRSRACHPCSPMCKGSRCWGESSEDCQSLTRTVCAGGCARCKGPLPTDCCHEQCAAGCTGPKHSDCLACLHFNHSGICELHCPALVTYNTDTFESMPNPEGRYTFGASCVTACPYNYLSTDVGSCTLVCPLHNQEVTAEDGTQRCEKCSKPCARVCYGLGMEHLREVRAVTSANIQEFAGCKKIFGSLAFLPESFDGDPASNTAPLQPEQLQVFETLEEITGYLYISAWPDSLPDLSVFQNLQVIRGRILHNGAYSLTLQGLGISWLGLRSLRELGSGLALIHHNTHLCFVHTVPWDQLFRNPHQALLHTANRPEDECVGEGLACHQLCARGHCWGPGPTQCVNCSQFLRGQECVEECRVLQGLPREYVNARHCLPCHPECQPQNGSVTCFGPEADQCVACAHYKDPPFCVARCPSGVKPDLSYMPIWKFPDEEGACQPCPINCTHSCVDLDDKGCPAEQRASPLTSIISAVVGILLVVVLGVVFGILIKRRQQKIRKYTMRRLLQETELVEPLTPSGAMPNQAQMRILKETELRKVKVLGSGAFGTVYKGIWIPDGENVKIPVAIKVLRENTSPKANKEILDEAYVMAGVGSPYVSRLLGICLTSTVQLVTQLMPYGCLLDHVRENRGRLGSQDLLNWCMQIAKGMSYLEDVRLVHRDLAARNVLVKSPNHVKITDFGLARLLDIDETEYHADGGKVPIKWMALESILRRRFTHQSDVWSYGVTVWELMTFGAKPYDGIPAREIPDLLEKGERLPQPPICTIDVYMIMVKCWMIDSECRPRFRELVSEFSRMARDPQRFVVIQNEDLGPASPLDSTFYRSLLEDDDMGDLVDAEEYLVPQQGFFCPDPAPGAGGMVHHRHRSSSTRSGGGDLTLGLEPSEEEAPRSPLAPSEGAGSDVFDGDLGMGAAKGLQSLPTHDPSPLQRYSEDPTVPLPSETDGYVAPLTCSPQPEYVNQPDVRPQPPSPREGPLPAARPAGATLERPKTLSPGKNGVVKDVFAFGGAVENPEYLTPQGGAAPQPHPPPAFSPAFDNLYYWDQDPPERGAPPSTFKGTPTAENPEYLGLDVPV
SMILES,viability [1] [%],Her2 level [2],viability [3],viability [4],viability [5],differential viability (reversal) ([6]; H69AR cells + 2 uM doxorubicin),"viability [6, 16] [%]","viability [6, 17] [%]",inhibition [7],inhibition [8],growth inhibition [9],growth inhibition [10],viability increase [11],viability [12],viability [13],inhibition [14],RAM network inhibition [15]
CCc1c(C)c2c(C)nn(-c3ccccc3)c2[nH]c1=O,83,81.5% (inactive),83% (inactive),68.9% (inactive),90.1% (inactive),5.91% (inactive),84.2,90.1,-0.65% (inactive),-1.31% (inactive),-3.86% (inactive),4.15% (inactive),-2.75% (inactive),85.1% (inactive),79% (inactive),1.53% (inactive),0.31% (inactive)
Cn1cnc2cc(NC(=O)c3ccc(Cl)cc3)ccc21,91.5,90.5% (inactive),91.5% (inactive),88.1% (inactive),93% (inactive),-2.15% (inactive),95.2,93,-4% (inactive),-3.33% (inactive),0.595% (inactive),7.51% (inactive),0.08% (inactive),94.5% (inactive),96.5% (inactive),0.75% (inactive),-1.41% (inactive)
N#C/C(C(=O)N1CCOCC1)=C1/SC=C(c2ccccc2)N1c1ccccc1,102,92% (inactive),102% (inactive),107% (inactive),96.1% (inactive),4.83% (inactive),91.3,96.1,-7.57% (inactive),1.67% (inactive),-1.56% (inactive),-17.9% (inactive),-1.27% (inactive),96.6% (inactive),95% (inactive),2.57% (inactive),1.55% (inactive)
Cn1c(=O)oc2cc(S(=O)(=O)N3CCCC(C(=O)NCC4COc5ccccc5O4)C3)ccc21 (stereo not drawn),77,79.5% (inactive),77% (inactive),83.6% (inactive),94% (inactive),3.15% (inactive),90.9,94,0.8% (inactive),-2.79% (inactive),-11.9% (inactive),-20.4% (inactive),3.09% (inactive),86% (inactive),90.4% (inactive),0.04% (inactive),4.73% (inactive)
Cc1nnc(SCC(=O)Nc2ccc3c4c(cccc24)CC3)n1C,102,79% (inactive),102% (inactive),93.2% (inactive),86.9% (inactive),0.115% (inactive),86.8,86.9,-6.08% (inactive),-3.83% (inactive),-0.36% (inactive),-5.08% (inactive),-4.3% (inactive),92.9% (inactive),89.8% (inactive),3.25% (inactive),3.77% (inactive)
CCCc1nnc(NC(=O)NCCN2C(=O)C3C4C=CC(C4)C3C2=O)s1 (stereo not drawn),110,121% (inactive),110% (inactive),96.6% (inactive),97.8% (inactive),5.61% (inactive),92.2,97.8,1.87% (inactive),-13% (inactive),-2.99% (inactive),6.19% (inactive),-0.68% (inactive),101% (inactive),101% (inactive),-0.135% (inactive),3.27% (inactive)
CCOC(=O)c1nc2sc3c(c2c(=O)[nH]1)CCCC3,80.5,100% (inactive),80.5% (inactive),93.8% (inactive),83.5% (inactive),-3.7% (inactive),87.2,83.5,-2.31% (inactive),-16% (inactive),10.2% (inactive),12.2% (inactive),-1.32% (inactive),107% (inactive),99.3% (inactive),2.02% (inactive),3.93% (inactive)
Cc1cccc(C2CC(c3ccc(Cl)cc3)Nc3nc(N)nn32)c1 (stereo not drawn),91,113% (inactive),91% (inactive),103% (inactive),96.6% (inactive),-10.4% (inactive),107,96.6,0.4% (inactive),-5.25% (inactive),0.43% (inactive),23.9% (inactive),4.33% (inactive),82.1% (inactive),74.9% (inactive),0.01% (inactive),3.62% (inactive)
COc1cccc(-c2nnc(NC(=O)c3ccccc3Br)o2)c1,87,85.5% (inactive),87% (inactive),71.6% (inactive),67% (inactive),-22.2% (inactive),89.2,67,-5.87% (inactive),1.33% (inactive),-13.4% (inactive),13.6% (inactive),-5.12% (inactive),71.7% (inactive),73.2% (inactive),1.46% (inactive),-2.32% (inactive)
O=C(OCn1nnc2ccccc2c1=O)c1cc2ccccc2o1,88,106% (inactive),88% (inactive),94.6% (inactive),91.7% (inactive),-23.7% (inactive),115,91.7,-5.47% (inactive),-8.5% (inactive),3.37% (inactive),-2.58% (inactive),1.18% (inactive),99.5% (inactive),104% (inactive),3.96% (inactive),7.11% (inactive)
CC(=O)N1CCc2c(sc(NC(=O)c3ccc(S(=O)(=O)N(C)C)cc3)c2C#N)C1,83.5,105% (inactive),83.5% (inactive),73.3% (inactive),87.5% (inactive),5.97% (inactive),81.5,87.5,-2.27% (inactive),-5.41% (inactive),-4.59% (inactive),4.39% (inactive),-3.73% (inactive),104% (inactive),94.3% (inactive),0.115% (inactive),1.67% (inactive)
COc1ccc(C)cc1S(=O)(=O)N1CCN(S(=O)(=O)c2cc(C)ccc2OC)CC1,110,114% (inactive),110% (inactive),96.5% (inactive),95% (inactive),-0.24% (inactive),95.2,95,-5.47% (inactive),-9.03% (inactive),-15.6% (inactive),-26.2% (inactive),-0.01% (inactive),93.8% (inactive),90.9% (inactive),2.31% (inactive),3% (inactive)
CN(C)CCCNC(=O)CCC1CCCCC1,93,78% (inactive),93% (inactive),101% (inactive),94% (inactive),9.09% (inactive),84.9,94,-7.16% (inactive),1.17% (inactive),-1.1% (inactive),-3.73% (inactive),0.26% (inactive),99.5% (inactive),107% (inactive),0.2% (inactive),6.01% (inactive)
CC(C)C(=O)Nc1ccc(-c2nc3cccnc3o2)cc1,93.5,82% (inactive),93.5% (inactive),128% (inactive),95.2% (inactive),-4.14% (inactive),99.4,95.2,1.03% (inactive),-5.33% (inactive),-11.7% (inactive),-2.21% (inactive),1.32% (inactive),101% (inactive),104% (inactive),2.22% (inactive),1.35% (inactive)
CCOC(=O)N1CCC(NC(=O)c2cnn3ccccc23)CC1,112,123% (inactive),112% (inactive),86% (inactive),87.1% (inactive),1.21% (inactive),85.9,87.1,-1.2% (inactive),3.67% (inactive),-12.9% (inactive),-10.7% (inactive),-1.34% (inactive),108% (inactive),99.9% (inactive),0.135% (inactive),2.01% (inactive)
COc1ccc(-n2nnnc2SCC(=O)N2CCOCC2)cc1,93,92% (inactive),93% (inactive),83.8% (inactive),89.2% (inactive),0.58% (inactive),88.6,89.2,-4.67% (inactive),-0.5% (inactive),-2.94% (inactive),-5.96% (inactive),-1.07% (inactive),96.2% (inactive),98.8% (inactive),0.85% (inactive),3.08% (inactive)
N#CCCN(Cc1cccnc1)C(=O)Nc1ccc(Cl)c(Cl)c1,118,94% (inactive),118% (inactive),94.6% (inactive),91.2% (inactive),9.8% (inactive),81.4,91.2,0.13% (inactive),3.28% (inactive),-13.1% (inactive),-14.9% (inactive),0.83% (inactive),95.3% (inactive),102% (inactive),0.065% (inactive),4.53% (inactive)
CCOC(=O)c1ccc2ncc(C(=O)OCC)c(NCCN(C)C)c2c1,84,99.5% (inactive),84% (inactive),102% (inactive),91.8% (inactive),10.6% (inactive),81.2,91.8,-0.8% (inactive),1.83% (inactive),-4.69% (inactive),2.56% (inactive),-1.02% (inactive),95.8% (inactive),94.8% (inactive),2.64% (inactive),2.56% (inactive)
O=C(c1cc2ccccc2oc1=O)N1CCN(c2ccc(N3CCOCC3)nn2)CC1,98,118% (inactive),98% (inactive),88.5% (inactive),101% (inactive),7.39% (inactive),93.9,101,-0.77% (inactive),-2% (inactive),5.29% (inactive),-7.26% (inactive),-1.81% (inactive),101% (inactive),96.6% (inactive),0.885% (inactive),-0.58% (inactive)
